# Results taken from PubChem BioAssay AID602252 (Broad Institute, 2012).
# In all, about 300,000 compounds went through this assay and about 2,700 (0.9%) were called active. Many of the other results were omitted from the sample, so actives are more common in it than they were. Unmarked numbers belong to inactive results.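 How the source made its calls: active means mean inhibition of at least 30% with at least half of replicates also reaching 30%; inconclusive means no clear call, values can overlap the other calls; inactive means the rest.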
# Molecular target: Golgi-associated PDZ and coiled-coil motif-containing protein (Homo sapiens) (UniProt Q9HD26)
# Assay: blockade of CAL PDZ-reporter peptide interaction – biochemical, fluorescence polarization, untagged CAL PDZ, HTS, primary screen (AID 602252);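 further: 0% = DMSO neutral control and 100% = excess unlabeled competitor peptide PRC23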
# Details: purified CAL PDZ, TMR-peptide fluorescence polarization, 1 h; at 24.9 µM; stronger effect = higher value
row,SMILES,inhibition
1,Cc1cccc(OCC(O)CN2CCN(S(=O)(=O)c3ccc(C)cc3C)CC2)c1 (configuration not stated),1.68%
2,Cc1ccc(OCC(=O)Nc2ccc(C(=O)O)cc2NC(=O)COc2ccc(C)c(C)c2)cc1C,56.8% (active)
3,O=[N+]([O-])c1ccc(COc2ccccc2CN2CCOCC2)cc1,0.702%
4,O=C(Nc1ccccc1)Oc1cccc2cccnc12,-4.21%
5,CCOC(=O)CSc1nnc(NC(=O)c2cccc(S(=O)(=O)N3CCCCC3)c2)s1,-0.488%
6,O=C(O)c1ccc(S(=O)(=O)N2CCOCC2)o1,32.5% (active)
7,CSCC(NS(=O)(=O)c1ccc(C)cc1)C(=O)O (configuration not stated),2.04%
8,Cc1cccc(NC(=S)N2CCC(C(=O)c3ccc(F)cc3)CC2)c1,-2.74%
9,CC(=O)c1ccc(NC(=O)CSC(=S)N2CCCC2)cc1,-3.19%
10,O=[N+]([O-])c1cc2ccccc2nc1-c1ccccc1,3.37%
11,Cc1ccc(C(=O)OC(C)CN2CCOCC2)cc1 (configuration not stated),70.2% (active)
12,CC1CN(C(=O)c2ccc([N+](=O)[O-])s2)CC(C)O1 (configuration not stated),0.023%
13,Cc1cc(C)cc(C(=O)NCC(=O)OCC(=O)N2CCCCC2)c1,-4.99%
14,Cc1ccccc1NC(=O)NC1(C(=O)N2CCCC2)CCCCC1,-0.684%
15,COc1cc(C)ccc1OCC(=O)OCC(=O)c1ccc[nH]1,3.54%
16,COC(=O)c1ccc(NCc2cc(O)ccc2O)cc1,0.712%
17,OCCC1CN(Cc2ccc3nsnc3c2)CCN1C1CCCCC1 (configuration not stated),77% (active)
18,O=C(Nc1ccc(F)cc1)C(=O)c1cn(CC(=O)N2CCOCC2)c2ccccc12,45.3% (active)
19,Cc1ccc(S(=O)Cc2ccc(C(=O)N3CCN(C4CCCCC4)CC3)o2)cc1 (configuration not stated),-1.71%
20,COc1cc(O)c2c(=O)c3c(O)c(O)ccc3oc2c1OC,-1.48%
21,O=C(Cc1ccc(S(=O)(=O)N2CCOCC2)s1)Nc1ccc(Br)c(C(F)(F)F)c1,-2.21%
22,CN(C)CCNC(=O)c1ccc(Cl)c2cc3ccccc3nc12,-3.6%
23,NS(=O)(=O)c1ccc(CCNC(=O)c2ccc(Cl)c(S(=O)(=O)N3CCCCCC3)c2)cc1,-16.5%

row,SMILES,inhibition
1,Cc1cc(C(F)(F)F)n2ncc(-c3ccccc3)c2n1,50.2% (active)
2,CC(=O)N1CCN(C(=O)C2(NC(=O)Nc3ccc(C)cc3)CCCCC2)CC1,48% (active)
3,COc1ccccc1CNC(=O)c1ccc(Cl)c(S(=O)(=O)N2CCCC2)c1,-2.41%
4,CCCCn1c(=S)[nH]c2ccccc2c1=O,-2.2%
5,COc1ccccc1NC(=O)Nc1nnc(Cc2ccc(F)cc2)s1,54% (active)
6,c1ccc(C(=NNc2nc3ccccc3s2)c2ccccn2)cc1,10.3%
7,COc1ccc(C)cc1NC(=O)CN1c2cccc3cccc(c23)S1(=O)=O,-0.836%
8,N#C/C(=C(/O)COc1cccc2ccccc12)c1nc2ccccc2[nH]1,-1.44%
9,CCCCn1c(N)c(N(CCOC)C(=O)c2cccc(S(=O)(=O)N3CCCCC3)c2)c(=O)[nH]c1=O,-4.58%
10,CC(=O)NC(=S)Nc1ccc(NC(=S)NC(=O)c2ccc([N+](=O)[O-])cc2)cc1,56.3% (active)
11,Cn1cnnc1Sc1ccc(CN2CCN(C3CCCC3)C(CCO)C2)o1 (configuration not stated),2.66%
12,Cn1cccc1/C=C1\SC(=S)N(NC(=O)c2ccc(Cl)cc2)C1=O,64.1% (active)
13,Cc1ccc(S(=O)(=O)NCCC(c2ccccc2)c2ccccc2)cc1C(=O)O,3.3%
14,NC(=O)C1(Nc2ccc([N+](=O)[O-])cc2)CCCC1,-0.108%
15,O=[N+]([O-])c1cc(S(=O)(=O)NCCc2ccccn2)ccc1Cl,40.3% (active)
16,O=C(CC1Sc2ccccc2NC1=O)NNc1ccc(Cl)c(Cl)c1 (configuration not stated),-5.96%
17,COc1ccc(CNCCCNCc2ccc(OC)c(OC)c2)cc1OC,2.4%
18,COc1ccc(/C=C/c2noc(-c3ccccc3OC(C)=O)n2)cc1,87% (active)
19,CC(C)Cn1cnc2c(SCc3ccc(Cl)cc3)nc(N)nc21,-5.42%
20,Cc1cnc(NC(=O)c2ccc(Cl)nc2)s1,5.61%
21,CCOC(=O)Cc1csc(NC(=O)COc2ccc3c(C)cc(=O)oc3c2)n1,-3.4%
22,COc1ccc(CNC(=O)C[C@H]2C[C@H](C(=O)N3CCOCC3)[C@@]3(CCC4CCCC4)c4[nH]c5ccc(Cl)cc5c4CCN3C2=O)cc1OC,-0.587%
23,CC(=O)c1cccc(-c2ccc(CN3C(CC(C)C)C(=O)N(Cc4cn(CC5CCCCC5)nn4)CCS3(=O)=O)cc2)c1 (configuration not stated),-1.77%

row,SMILES,inhibition
1,Cc1c([N+](=O)[O-])c(N)nn1C,46.7% (active)
2,CC(C)n1cnc2c(NCc3ccccc3)cc(OCC3CCN(C)CC3)cc21,3.01%
3,COc1ccc(/C=C2\SC(=N)N(c3ccc(F)cc3)C2=O)cc1,-1.62%
4,Cc1ccc(OCC(=O)Nc2cccc3c2CCCC3)cc1C,1.05%
5,COCCN(C(=O)C(C)N1C(=O)c2ccccc2C1=O)c1c(N)n(CC(C)C)c(=O)[nH]c1=O (configuration not stated),-19.9%
6,Cc1c(Cl)cccc1NC(=S)NCc1ccc2c(c1)OCO2,51.1% (active)
7,CCN(CC(=O)NCc1ccc(Cl)cc1)C(=O)c1c(C)noc1C,-2.21%
8,COC1C(CO)OC(n2cnc3c(=S)nc(N)[nH]c32)C1O (configuration not stated),-4.66%
9,C=CCn1c(COc2ccccc2F)nnc1SCC(=O)N1CC(=O)Nc2ccccc21,56% (active)
10,Cn1c(SCC(=O)Nc2ccc(Br)cc2F)nnc1-c1ccco1,-0.672%
11,CSc1ncccc1C(=O)N1CCCC(CCC(=O)NCc2ccccc2F)C1 (configuration not stated),4.75%
12,CSc1ccccc1NC(=O)c1ccc2c(c1)CCN2S(C)(=O)=O,-1.36%
13,COc1ccc(NC(=O)C(C)N2c3cccc4cccc(c34)S2(=O)=O)c(OC)c1 (configuration not stated),62.5% (active)
14,Cc1nn(-c2ccc(F)cc2)c(Cl)c1/C=C(/CCC(=O)O)c1nc2ccccc2s1,-3.19%
15,CCc1cc(C(=O)Nc2nnc(C3CC3)s2)sc1C,-1.8%
16,O=C1NCC(c2ccccc2)(c2ccccc2)C(=O)N1,41.9% (active)
17,COC(=O)Nc1sc2nc(C)cc(C)c2c1-n1cccc1,0.432%
18,Cc1ccc(CNC(=O)Cn2cnc3c(NCc4ccccc4)ncnc32)o1,-0.092%
19,O=C(O)c1ccc(NN=CC2=C(N3CCOCC3)/C(=C/c3ccccc3)CC2)cc1,-3.09%
20,CS(=O)(=O)c1sc(C(=O)NC(=S)Nc2ccc(OC(F)(F)F)cc2)c2c1C=CCC2,106% (active)
21,CC(=O)CSc1nc(CCc2ccccc2)c(C#N)c(=O)[nH]1,-3.06%
22,Oc1[nH]c2ccccc2c1N=Nc1c(F)c(F)c(F)c(F)c1F,-3.27%
23,Cc1ccc(C(=O)NCCNC(=O)c2ccccc2)cc1,10.7%

row,SMILES,inhibition
1,O=C(O)CN(Cc1ccco1)S(=O)(=O)c1ccccc1,-2.04%
2,COc1cc(/C=C/C(=O)OCC(=O)c2ccccc2)cc(OC)c1OC,-8.15%
3,COc1cccc(CC(=NO)c2cccc(OC)c2)c1,-7.29%
4,CC(C)(C)OC(=O)N(Cc1ccccc1)Cc1ccc(OCc2cccc(NC(=O)c3ccccc3)c2)cc1,-1.04%
5,Cc1oc2nc(SCC(=O)NCc3cccnc3)nc(N)c2c1C,-4.94%
6,COc1ccc(C2=Nn3c(nnc3-c3ccccc3OC)SC2)cc1OC1CCCC1,-2.41%
7,CCC(=O)N1CCc2cc(Br)c(S(=O)(=O)NCCN3CCCCC3CC)cc21 (configuration not stated),-29.4%
8,C=CCC[C@@H](Cc1ccc(F)cc1)C(=O)OC[C@@H](C)NC(=O)[C@H](CC=C)CC(=O)N(CCO)Cc1ccccc1,3.24%
9,O=C1NC(c2ccccc2)Cc2ccncc21 (configuration not stated),0.221%
10,Cc1cccc(C=CC(=O)c2ccc(Cl)cc2)c1,-5.84%
11,Cc1ccc(S(=O)(=O)N2CCN(C(=O)COC(=O)/C=C/c3cccc(Cl)c3)CC2)c(C)c1,-0.868%
12,CN(C(=O)CSc1nnc(Nc2ccccc2)s1)C1CCS(=O)(=O)C1 (configuration not stated),-5.88%
13,COc1cc(NC(=O)c2[nH]cnc2C(N)=O)cc(C(=O)Nc2cccc(C(F)(F)F)c2)c1,-1.42%
14,O=C(Nc1ccc(N2CCOCC2)cc1)c1ccc(-c2ccccc2[N+](=O)[O-])o1,-1.55%
15,Cn1nc(C(C)(C)C)c([N+](=O)[O-])c1C(N)=O,-0.311%
16,O=C(Oc1ccccc1Cl)c1ccc(N2CCOCC2)c([N+](=O)[O-])c1,-0.07%
17,CCCNC(=O)CCc1c(C)nc2c(c(C)nn2-c2ccccc2)c1C,-0.965%
18,CCC(=O)Nc1ccc2c(c1)nc(CCN1CCN(c3ccccn3)CC1)n2C,-15.1%
19,C=CC(COCc1ccccc1)N(CC(=O)OC)S(=O)(=O)c1cc(Br)ccc1OC (configuration not stated),-5.08%
20,CCN(CC)S(=O)(=O)c1ccc(N2CCOCC2)c(NC(=O)C(C)Oc2ccc(F)cc2)c1 (configuration not stated),-9.92%
21,CN(C)C(CNC(=O)c1cc2ccccc2o1)c1ccccc1 (configuration not stated),-5.09%
22,CC(=O)c1ccc(OCCCC(=O)Nc2ccc(C)c(S(=O)(=O)N3CCOCC3)c2)cc1,-2.79%
23,COc1cccc(CNC(=O)CCC2CCCN(C(=O)c3ccoc3C)C2)c1 (configuration not stated),56.3% (active)
